Experimental data taken from PubChem BioAssay (NCATS).
Results filed as inconclusive are left out. Activity calls are given as the source filed them. Unless noted, calls follow the shape of the dose curve; as a rule, active = well fitted curve in either direction with a large enough effect (not every such curve was filed as active); inconclusive = small, poorly fitted or top-dose-only effect, or another doubt; inactive = flat fitted curve, though single readings scatter.

Legend:
[1] = molecular target: Lysosomal acid glucosylceramidase (Homo sapiens) (UniProt P04062); assay: Glucocerebrosidase-p2 (AID 348; in the data active = potency below about 10 µM; also: potency is read from the fitted curve at half-maximal effect); settings: purified GBA, blue fluorogenic substrate, 40 min
In short: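 Compounds titrated from 0.6 nM upwards against 0.2 nM enzyme in pH 5.9 citric acid/KH2PO4, taurocholate, tween-20; blue fluorogenic substrate 80 uM, 40 min room temperature, stopped and read Ex 365/Em 440 for AC50.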

[2] = AP1 Signaling Pathway (AID 357); settings: ME-180 AP-1-bla reporter, EGF-induced, beta-lactamase ratio, 5 h; at 7.69 µM (top of the series) unless noted;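 also: ME-180 reporter cells stimulated with EGF at its EC50 level; % is scaled to controls: 0 for no effect and ±100 for the full control effect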
In short: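 Beta-lactamase reporter under AP-1 response element, ME-180 background. Stimulus: EC50 EGF. Compound exposure 5 h, 37 °C. Detection: CCF4, 2.5 h RT, 460/530 nm. Values: AC50 from titration.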

[3] = molecular target: Cytochrome P450 1A2 (Homo sapiens) (UniProt P05177); assay: p450-cyp1a2 (AID 410; calls by dose curve; also: potency is read from the fitted curve at half-maximal effect;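 as to activity change, negative = inhibition: -100% = full effect of reference inhibitor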); settings: recombinant CYP1A2, luciferin-ME demethylation, luminescence; series mostly up to 57 µM
In short: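 Human CYP1A2 (20nM) demethylated Luciferin-ME at its Km (100uM) in 100mM KPO4. After 10 min compound preincubation, NADPH regeneration ran the reaction 60 min at room temperature. Luciferin was read by luminescence, normalized to 57 uM furafylline.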

[4] = NFAT Signaling Pathway (AID 444); settings: Jurkat NFAT-bla M1, carbachol, beta-lactamase ratio, 5 h; at 7.69 µM (top of the series) unless noted;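 also: carbachol stimulus at about its EC50 of 1 µM final; % is scaled to controls: 0 for no effect and ±100 for the full control effect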
In short: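 Jurkat cells carrying an NFAT-driven β-lactamase reporter and co-transfected muscarinic M1 receptor were treated with compound plus carbachol (1 uM final, an EC50 level) for 5 h at 37 °C. CCF4 loading followed for 1 h at RT; 460/530 nm ratio gave %activity.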

[5] = Stat Signaling Pathway (AID 446); settings: ME-180 SIE beta-lactamase reporter, IL-6 stimulated, 5 h; at 7.69 µM (top of the series) unless noted;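 also: ME-180 cervical cancer cells given 40 pM IL-6 alongside compound; SIE-controlled beta-lactamase reporter measured as 460/530 nm FRET emission ratio; % is scaled to controls: 0 for no effect and ±100 for the full control effect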
In short: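 Screening format detects activators and inhibitors alike: ME-180 SIE-bla cells stimulated at 40 pM IL-6 for 5 hrs with compound, then dual-emission beta-lactamase read at 405 nm excitation.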

[6] = molecular target: Glucocorticoid receptor (Homo sapiens) (UniProt P04150); assay: GR-EFC Redistribution (AID 451; calls by dose curve; also: potency is read from the fitted curve at half-maximal effect); settings: CHO-K1 GR-EFC translocation, beta-gal luminescence, 2 h
In short: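 CHO-K1 cells stably expressing nuclear-localized β-gal enzyme acceptor and GR fused C-terminally to the enzyme donor fragment; ligand-driven nuclear translocation restores β-gal by complementation. Compounds titrated up to 46 uM final, 2 h at 37 °C; luminescence read.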

[7] = molecular target: Mitogen-activated protein kinase 10 (Mus musculus) (UniProt Q61831); assay: JNK3 AlphaScreen Assay (AID 530); settings: JNK3 lysate, c-Jun phosphorylation; series mostly up to 57.1 µM;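 also: kinase came from lysate of stimulated human HepG2 cells; signal reports phosphorylation of biotinylated GST-cJun 1-79 at Ser73 with 10 µM ATP; % is scaled to controls: 0 for no effect and ±100 for the full control effect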
In short: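 JNK3 came from HepG2 lysates pre-activated with IL-1beta and TNF-alpha and phosphorylated biotinylated GST-cJun (1-79) at 10 uM ATP, pH 7.6, room temperature. Compounds were titrated. AlphaScreen signal used anti-phospho-cJun (Ser73) antibody.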

[8] = molecular target: 3',5'-cyclic-AMP phosphodiesterase 4B (Homo sapiens) (UniProt Q07343); assay: qHTS Assay for Inhibitors of PDE-IV (AID 607; active = well fitted activation curve with a large enough effect in the main read-out, with a control signal flat, not every such curve was filed as active; also: % of control where 0% means no effect); settings: HEK293 ACTOne CNG channel cells, membrane potential fluorescence; series mostly up to 22.9 µM
In short: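 The readout is membrane depolarisation from a cAMP-sensing CNG channel, detected with a potential dye at ex 535/em 590. Cells were HEK293-derived (endogenous PDE-IV) at 1000 cells/well, titrated up to 22.9 uM final.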

[9] = molecular target: Cytochrome P450 3A4 (Homo sapiens) (UniProt P08684); assay: qHTS Assay for Activators of Cytochrome P450 3A4 (AID 885; active = well fitted curve in the direction sought with a large enough effect; an effect the other way counts as inactive or inconclusive; also: nearly all actives have a fitted effect of over 65% in size; also: potency is read from the fitted curve at half-maximal effect); settings: recombinant CYP3A4, Luciferin-PPXE luminescence, 60 min; series mostly up to 57.1 µM
In short: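 Steps: enzyme/substrate mix dispensed; compound added, 10 min RT; NADPH regeneration solution added, 60 min RT; luciferin detection buffer stops reaction; 20 min later luminescence measured.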

[10] = Primary qHTS for small molecule stabilizers of the endoplasmic reticulum resident proteome: Secreted ER Calcium Modulated Protein (SERCaMP) assay (AID 1508630; active = well fitted curve in the direction sought with a large enough effect; an effect the other way counts as inactive or inconclusive; also: % is scaled to controls: 0 for no effect and ±100 for the full control effect); settings: SH-SY5Y GLuc-SERCaMP (Gaussia luciferase released on ER calcium loss) secretion, thapsigargin, luminescence; series mostly up to 38.4 µM
In short: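 GLuc-SERCaMP-expressing SH-SY5Y cells, pretreated 16 h with compound, are challenged with thapsigargin to empty ER calcium stores; after 4 h, coelenterazine is added directly to the medium and luminescence is imaged.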

[11] = molecular target: Cytochrome P450 3A4 (Homo sapiens) (UniProt P08684); assay: qHTS Assay for Inhibitors and Substrates of Cytochrome P450 3A4 (AID 884; active = well fitted curve in the direction sought with a large enough effect; an effect the other way counts as inactive or inconclusive; also: nearly all actives have a fitted effect of over 50% in size; also: potency is read from the fitted curve at half-maximal effect); settings: recombinant CYP3A4, Luciferin-PPXE luminescence; series mostly up to 57.1 µM
In short: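 20 nM human CYP3A4 with 25 uM Luciferin-PPXE (at KM) in 200 mM KPO4, preincubated 10 min with compound; NADPH regeneration started a 60 min RT reaction. Luciferin detected by luminescence, normalized to 57 uM ketoconazole as full inhibition.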

[12] = qHTS Assay for Identification of Small Molecule Agonists for Hypoxia Response Element Signaling Pathway (AID 914; active = well fitted activation curve with a large enough effect in the signal ratio, with a control signal flat, not every such curve was filed as active; the % refers to the signal ratio; also: % of control where 0% means no effect); settings: ME-180 (cervical carcinoma) HRE-bla reporter, beta-lactamase ratio, CoCl2, 17 h; activation: stronger effect = higher value
In short: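 Reporter activity (beta-lactamase, CCF4 460nm/530nm ratio) in HRE-bla ME-180 cells is recorded after 17 h compound exposure with EC50 CoCl2 at 37 degrees Celsius. AC50 values come from titration data.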

[13] = molecular target: Cytochrome P450 2D6 (Homo sapiens) (UniProt P10635); assay: qHTS Assay for Inhibitors and Substrates of Cytochrome P450 2D6 (AID 891; active = well fitted curve in the direction sought with a large enough effect; an effect the other way counts as inactive or inconclusive; also: potency is read from the fitted curve at half-maximal effect; nearly all actives have a fitted effect of over 60% in size); settings: recombinant CYP2D6, luciferin-ME EGE luminescence; series mostly up to 57.1 µM
In short: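 Human CYP2D6 (5 nM) with 30 uM Luciferin-ME EGE (at Km) in 100 mM KPO4, compound preincubated 10 min, then NADPH regeneration system for 60 min at room temperature. Luciferin read by luminescence; normalized to 1.43 uM quinidine.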

Cytochrome P450 1A2 (Homo sapiens), sequence (P05177 whole entry, looked up): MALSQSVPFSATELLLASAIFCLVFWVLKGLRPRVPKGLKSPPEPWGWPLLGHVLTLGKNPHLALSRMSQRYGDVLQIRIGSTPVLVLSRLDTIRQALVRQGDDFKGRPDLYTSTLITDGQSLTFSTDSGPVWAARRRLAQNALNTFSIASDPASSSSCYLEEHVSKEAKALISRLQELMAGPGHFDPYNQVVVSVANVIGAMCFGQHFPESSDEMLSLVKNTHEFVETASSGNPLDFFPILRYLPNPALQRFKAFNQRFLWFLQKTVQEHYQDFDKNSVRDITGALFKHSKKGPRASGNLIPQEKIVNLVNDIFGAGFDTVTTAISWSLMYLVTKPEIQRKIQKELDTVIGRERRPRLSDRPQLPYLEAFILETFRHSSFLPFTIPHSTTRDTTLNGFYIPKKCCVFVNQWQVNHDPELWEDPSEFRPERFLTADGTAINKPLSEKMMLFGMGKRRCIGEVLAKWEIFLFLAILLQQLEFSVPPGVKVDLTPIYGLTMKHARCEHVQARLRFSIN
Lysosomal acid glucosylceramidase (Homo sapiens), sequence (P04062 whole entry, looked up): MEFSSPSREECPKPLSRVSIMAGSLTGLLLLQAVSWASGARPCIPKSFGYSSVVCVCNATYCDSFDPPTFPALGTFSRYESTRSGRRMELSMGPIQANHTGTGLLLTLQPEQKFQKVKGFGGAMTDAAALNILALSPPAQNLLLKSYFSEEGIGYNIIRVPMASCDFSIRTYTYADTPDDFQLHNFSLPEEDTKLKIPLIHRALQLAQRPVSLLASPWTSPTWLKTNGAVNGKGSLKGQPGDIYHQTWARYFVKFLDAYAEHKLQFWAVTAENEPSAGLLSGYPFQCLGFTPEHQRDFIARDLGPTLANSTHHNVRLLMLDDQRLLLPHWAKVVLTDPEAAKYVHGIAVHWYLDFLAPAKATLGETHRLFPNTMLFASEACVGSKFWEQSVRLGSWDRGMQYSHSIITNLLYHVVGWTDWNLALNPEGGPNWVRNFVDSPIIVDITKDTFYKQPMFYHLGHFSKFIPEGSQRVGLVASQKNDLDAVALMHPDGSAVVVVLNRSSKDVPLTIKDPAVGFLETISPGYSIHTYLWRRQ
Glucocorticoid receptor (Homo sapiens), sequence (P04150 whole entry, looked up, the tested form may be a part): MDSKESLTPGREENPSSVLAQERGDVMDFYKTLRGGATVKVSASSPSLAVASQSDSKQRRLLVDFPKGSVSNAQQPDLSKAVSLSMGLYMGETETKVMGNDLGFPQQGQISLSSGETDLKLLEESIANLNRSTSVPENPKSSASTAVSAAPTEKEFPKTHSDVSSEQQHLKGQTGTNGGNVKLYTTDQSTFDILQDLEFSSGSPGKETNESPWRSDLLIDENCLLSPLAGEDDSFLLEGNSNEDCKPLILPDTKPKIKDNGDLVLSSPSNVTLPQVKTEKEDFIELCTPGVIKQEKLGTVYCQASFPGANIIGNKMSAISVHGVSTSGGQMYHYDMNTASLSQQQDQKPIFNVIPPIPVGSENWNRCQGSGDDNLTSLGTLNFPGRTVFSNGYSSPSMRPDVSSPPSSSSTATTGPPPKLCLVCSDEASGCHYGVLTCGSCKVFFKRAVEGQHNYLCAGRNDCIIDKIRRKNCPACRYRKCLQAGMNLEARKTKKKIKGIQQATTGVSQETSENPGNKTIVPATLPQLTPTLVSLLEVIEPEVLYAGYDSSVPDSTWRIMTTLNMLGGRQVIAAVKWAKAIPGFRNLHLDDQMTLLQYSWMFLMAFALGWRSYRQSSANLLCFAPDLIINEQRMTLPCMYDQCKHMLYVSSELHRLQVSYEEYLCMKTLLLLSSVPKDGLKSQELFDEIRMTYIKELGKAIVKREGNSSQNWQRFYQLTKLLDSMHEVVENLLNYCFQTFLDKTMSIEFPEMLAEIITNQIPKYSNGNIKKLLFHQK
Cytochrome P450 3A4 (Homo sapiens), sequence (P08684 whole entry, looked up): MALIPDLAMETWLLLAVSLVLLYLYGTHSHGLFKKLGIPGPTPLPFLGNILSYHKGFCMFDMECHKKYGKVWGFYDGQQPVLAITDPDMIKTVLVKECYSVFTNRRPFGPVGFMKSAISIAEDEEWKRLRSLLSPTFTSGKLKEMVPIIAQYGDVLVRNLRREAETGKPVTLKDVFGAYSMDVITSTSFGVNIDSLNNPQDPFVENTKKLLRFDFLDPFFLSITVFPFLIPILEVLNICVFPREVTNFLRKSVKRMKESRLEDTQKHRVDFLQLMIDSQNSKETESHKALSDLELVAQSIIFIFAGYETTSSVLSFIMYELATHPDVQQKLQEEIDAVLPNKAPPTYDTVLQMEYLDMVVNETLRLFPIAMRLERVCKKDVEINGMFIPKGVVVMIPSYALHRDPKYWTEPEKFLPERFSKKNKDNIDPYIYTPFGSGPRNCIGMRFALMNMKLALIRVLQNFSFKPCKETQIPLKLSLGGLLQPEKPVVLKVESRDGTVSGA
3',5'-cyclic-AMP phosphodiesterase 4B (Homo sapiens), sequence (Q07343 whole entry, looked up): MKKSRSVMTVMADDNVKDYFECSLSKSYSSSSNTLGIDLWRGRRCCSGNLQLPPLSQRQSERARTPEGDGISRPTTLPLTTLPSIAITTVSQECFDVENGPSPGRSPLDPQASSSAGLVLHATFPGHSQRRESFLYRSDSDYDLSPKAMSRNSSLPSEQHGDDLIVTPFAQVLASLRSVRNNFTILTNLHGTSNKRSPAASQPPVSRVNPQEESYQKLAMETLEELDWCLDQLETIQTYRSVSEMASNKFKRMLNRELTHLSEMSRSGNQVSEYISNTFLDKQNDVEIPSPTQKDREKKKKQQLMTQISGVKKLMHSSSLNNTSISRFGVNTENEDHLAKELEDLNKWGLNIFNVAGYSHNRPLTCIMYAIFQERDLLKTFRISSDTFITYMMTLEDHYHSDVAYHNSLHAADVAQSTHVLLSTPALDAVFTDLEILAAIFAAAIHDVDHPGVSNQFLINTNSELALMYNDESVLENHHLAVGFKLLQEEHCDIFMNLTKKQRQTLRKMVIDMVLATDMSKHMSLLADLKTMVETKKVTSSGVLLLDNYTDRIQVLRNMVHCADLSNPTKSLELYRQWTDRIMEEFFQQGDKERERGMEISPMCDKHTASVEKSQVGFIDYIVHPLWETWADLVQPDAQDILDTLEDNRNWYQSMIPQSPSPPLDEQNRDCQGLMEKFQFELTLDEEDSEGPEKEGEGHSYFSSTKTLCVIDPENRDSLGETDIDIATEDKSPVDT
Cytochrome P450 2D6 (Homo sapiens), sequence (P10635 whole entry, looked up): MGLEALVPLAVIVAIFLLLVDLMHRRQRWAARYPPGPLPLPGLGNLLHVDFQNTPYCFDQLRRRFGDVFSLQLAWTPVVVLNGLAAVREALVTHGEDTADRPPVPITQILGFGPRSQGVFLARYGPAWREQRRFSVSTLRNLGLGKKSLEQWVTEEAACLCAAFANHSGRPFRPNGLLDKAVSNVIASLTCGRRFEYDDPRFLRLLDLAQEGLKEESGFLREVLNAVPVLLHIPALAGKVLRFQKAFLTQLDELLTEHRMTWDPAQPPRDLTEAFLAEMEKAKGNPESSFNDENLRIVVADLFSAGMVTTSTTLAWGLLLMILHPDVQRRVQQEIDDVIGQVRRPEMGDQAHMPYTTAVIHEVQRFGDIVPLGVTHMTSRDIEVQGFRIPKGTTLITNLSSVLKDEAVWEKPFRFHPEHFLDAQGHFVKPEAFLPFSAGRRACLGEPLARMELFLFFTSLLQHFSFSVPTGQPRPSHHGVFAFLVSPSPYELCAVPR

COc1ccc(NC(=O)N2CCC3(CC2)CCN(C(=O)c2ccncc2)CC3)cc1
active: Potency [3] 25.1 µM
inactive: Potency [1] > 11.4 µM | activity change, negative = inhibition [2] -0.635% | activity change, negative = inhibition [4] 3.85% | activity, negative = inhibition [5] 4.58% | Potency [6] > 46 µM | Potency [7] | Potency [8] | Potency [9] | outcome [10]

COc1cccc(Cn2c(=O)c(-c3cccc(C#N)c3)nc3cnc(Nc4ccccc4)nc32)c1
inactive: Potency [1] > 11.4 µM | activity change, negative = inhibition [2] -3.95% | Potency [3] | activity change, negative = inhibition [4] -12.1% | activity, negative = inhibition [5] -14.2% | Potency [6] > 46 µM | Potency [7] | Potency [8] | Potency [9] | outcome [10]

O=C(Nc1cccc(F)c1)N1CCCC2(CCN(C(=O)c3cnccn3)CC2)C1
inactive: Potency [1] > 11.4 µM | activity change, negative = inhibition [2] -5.64% | Potency [3] | activity change, negative = inhibition [4] -3.4% | activity, negative = inhibition [5] -5.83% | Potency [6] > 46 µM | Potency [7] | Potency [9] | outcome [10]

COC(=O)N1CCC[C@@]2(CCN(C(=O)Nc3ccc(OC)cc3)C2)C1
inactive: Potency [1] > 11.4 µM | activity change, negative = inhibition [2] -11% | Potency [3] | activity change, negative = inhibition [4] -1.85% | activity, negative = inhibition [5] 3.7% | Potency [6] > 46 µM | Potency [7] | Potency [8] | Potency [9] | outcome [10]

CC(=O)N1CCC2(CCCN(c3cccc(-c4ccccc4)c3)C2)CC1
inactive: Potency [1] > 11.4 µM | activity change, negative = inhibition [2] -12.3% | activity change, negative = inhibition [4] -0.641% | activity, negative = inhibition [5] -8.45% | Potency [6] > 46 µM | Potency [7] | Potency [8] | Potency [9] | outcome [10]
active: Potency [3] 5.01 µM

O=C(c1ccco1)N1CCC2(CCCN(c3ccccc3)C2)CC1
inactive: Potency [1] > 11.4 µM | activity change, negative = inhibition [2] -6.34% | Potency [3] | activity change, negative = inhibition [4] -15.1% | activity, negative = inhibition [5] -2.43% | Potency [6] > 46 µM | Potency [7] | Potency [8] | Potency [9] | outcome [10]

COC(=O)N1CCC2(CCCN(C(c3ccccc3)c3ccccc3)C2)CC1
inactive: Potency [1] > 11.4 µM | activity change, negative = inhibition [2] 11.9% | activity change, negative = inhibition [4] -16.3% | activity, negative = inhibition [5] 13.3% | Potency [6] > 46 µM | Potency [7] | Potency [8] | Potency [9] | outcome [10]
active: Potency [3] 15.8 µM

O=C(c1cccc(F)c1)N1CCC[C@@]2(CCN(c3cccc(-c4ccccc4)c3)C2)C1
inactive: Potency [1] > 11.4 µM | activity change, negative = inhibition [2] 4.68% | activity change, negative = inhibition [4] -14.4% | activity, negative = inhibition [5] -5.9% | Potency [6] > 46 µM | Potency [7] | Potency [8] | Potency [9] | outcome [10]
active: Potency [3] 15.8 µM | Potency [11] 7.94 µM

Cn1cccc1C(=O)N1CCC[C@@]2(CCN(Cc3nccs3)C2)C1
inactive: Potency [1] > 11.4 µM | activity change, negative = inhibition [2] -4.63% | Potency [3] | activity change, negative = inhibition [4] 12.5% | activity, negative = inhibition [5] 9.2% | Potency [6] > 46 µM | Potency [7] | Potency [8] | Potency [9] | outcome [10]

COC(=O)N1CCC[C@@]2(CCN(c3ncccn3)C2)C1
inactive: Potency [1] > 11.4 µM | activity change, negative = inhibition [2] 2.3% | Potency [3] | activity change, negative = inhibition [4] 11.8% | activity, negative = inhibition [5] 8.51% | Potency [6] > 46 µM | Potency [7] | Potency [8] | activation [12] 23.3% | outcome [10]

O=S(=O)(c1ccccc1)N1CCC2(CC1)CN(C(c1ccccc1)c1ccccc1)C2
active: Potency [9] 3.16 µM | Potency [13] 2.51 µM
inactive: Potency [1] > 11.4 µM | activity change, negative = inhibition [2] 15.1% | Potency [3] | activity change, negative = inhibition [4] -14.8% | activity, negative = inhibition [5] -6.71% | Potency [6] > 46 µM | Potency [7] | Potency [8] | Potency [11] | outcome [10]

O=S(=O)(c1ccccc1)N1CCC[C@@]2(CCN(c3cccc(-c4ccccc4)c3)C2)C1
inactive: Potency [1] > 11.4 µM | activity change, negative = inhibition [2] -23.9% | activity change, negative = inhibition [4] -13.7% | activity, negative = inhibition [5] -8.6% | Potency [6] > 46 µM | Potency [7] | Potency [8] | Potency [9] | outcome [10]
active: Potency [3] 15.8 µM

O=C(Oc1ccccc1)N1CCC2(CC1)CN(c1ncccn1)C2
active: Potency [3] 25.1 µM | Potency [9] 15.8 µM
inactive: Potency [1] > 11.4 µM | activity change, negative = inhibition [2] -11.2% | activity change, negative = inhibition [4] -7.82% | activity, negative = inhibition [5] -0.184% | Potency [6] > 46 µM | Potency [7] | Potency [8] | Potency [11] | outcome [10]

COC(=O)N1CCC2(CC1)CCN(c1ncccn1)CC2
active: Potency [9] 15.8 µM
inactive: Potency [1] > 11.4 µM | activity change, negative = inhibition [2] 3.11% | Potency [3] | activity change, negative = inhibition [4] -23.4% | activity, negative = inhibition [5] -4.92% | Potency [6] > 46 µM | Potency [7] | Potency [8] | Potency [11] | outcome [10]
